S2 tox – viability counter-screen for ATXN expression inhibitors; S2 cells (HEK-293 line with an ATXN2-luciferase reporter) viability, CellTiter-Fluor protease fluorescence, 24 h; Potency, µM (doses to about 56.7 µM), most hits filed as cytotoxic; hit rate 0.49% among 400,000; AID 651635; also: nearly all actives have a fitted effect of over 40% in size
TGFb inhibitor – TGF-b pathway inhibition; Potency, µM (series often up to 46.1 µM), most hits filed as inhibitors; hit rate 1.2% among 410,000; HepG2 CAGA-GFP TGF-b/SMAD3 reporter, GFP fluorescence, 18 h; TGF-beta stimulated, 500 pg/mL final; also: nearly all actives have a fitted effect of over 65% in size
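TGF-beta reporter screen: HEPG2 CAGA-GFP, 1% FBS, 500 pg/mL TGF-beta final, 18 h; per-cell GFP summed per well; curves fitted and categorized by class.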
ATXN2 expr inh – ATXN2 expression inhibition | Potency, µM (top dose mostly 57 µM), actives largely listed as inhibitors | HEK-293 ATXN2-luciferase reporter, luminescence, 24 h | hit rate 0.72% among 360,000; also: nearly all actives have a fitted effect of over 55% in size
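qHTS (up to 57 uM final) was run with 24 h compound exposure of reporter cells at 37 °C. Each well was multiplexed: SteadyGlo luminescence measured ATXN2-luciferase expression after a fluorogenic Gly-Phe-AFC viability readout (25 uM final).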
HepG2 viability – counter-screen for TGF-b inhibitors: cytotoxicity in HepG2 cells | HepG2 CAGA-GFP viability, ATP luminescence, 18 h | Potency, µM (doses to about 46.1 µM), most hits filed as cytotoxic | hit rate 0.76% among 410,000 | AID 588856
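HepG2 CAGA-GFP cells (1000/well, DMEM with 1% FBS) received compound, then TGF-beta at 500 pg/mL final, and were incubated 18 hours at 37 degrees C. Viability was read by CellTiter-Glo luminescence. Media-only wells were set as complete cell-killing and DMSO as no toxicity.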
TDP1 cell noCPT – qHTS for Inhibitors of human tyrosyl-DNA phosphodiesterase 1 (TDP1): qHTS in cells in absence of CPT; DT40 Tdp1-/- hTDP1 cells, no CPT, ATP luminescence, 48 h; AID 686978, 2013; hit rate 15% among 420,000; Potency, µM (highest dose often 46.2 µM), hits mostly inhibitors; also: nearly all actives have a fitted effect of over 55% in size
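Seeded 400 DT40-hTDP1 cells/well (vehicle DMSO, no 20 nM CPT); pinned compounds; ≥48 hr at 37 °C; CellTiter-Glo luminescence as viability measure.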
TDP1 cell CPT – growth inhibition of DT40 Tdp1-/-;hTDP1 cells with camptothecin (screen for TDP1 inhibitors); chicken DT40 Tdp1-/-;hTDP1 cells + 20 nM CPT, ATP luminescence, 48 h; AID 686979; Potency, µM (titrated, usually from 46.2 µM), actives largely listed as inhibitors; hit rate 12% among 420,000; also: nearly all actives have a fitted effect of over 55% in size
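Chicken DT40 Tdp1-/- cells stably complemented with human TDP1 were seeded at 400 cells/well in medium containing 20 nM camptothecin, exposed to pin-transferred compounds, and grown at 37 °C for at least 48 hr. Viability was read as ATP luminescence.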
Hits are given with their value; 0 = inactive; ? = inconclusive; - = no result shown. An excerpt weighted towards active compounds, which were near 17% of everything screened. Calls follow the shape of the dose curve; as a rule, active = well fitted curve in the direction sought with a large enough effect; inconclusive = small, poorly fitted or top-dose-only effect, or another doubt; inactive = no such curve, though single readings can be large; an effect the other way counts as inactive or inconclusive.

SMILES	S2 tox	TGFb inhibitor	ATXN2 expr inh	HepG2 viability	TDP1 cell noCPT	TDP1 cell CPT
Cn1cc(C(=O)c2ccccc2)cc1-c1nc2ccccc2n1C	0	0	0	0	18µM	?
COc1ccc(-c2ccc(NC(=O)c3ccc(Br)o3)cc2)nn1	?	0	0	0	?	?
CC(C)NC1=C(Cl)C(=O)c2ccccc2C1=O	?	10µM	0	8.9µM	?	18µM
CCOc1ccc(S(=O)(=O)c2cn(C)c3cc(OC)c(OC)cc3c2=O)cc1	0	0	0	0	0	0
CCOC(=O)C1=C(C)NC(C)=C(C(=O)OCC)C1c1cc(N)ccc1OC(F)F	0	0	0	0	0	0
C[C@@]12CCC3[C@@](CCC4[C@@]3(C)CCC[C@@]4(C)C(=O)O)(CC1=O)C2 (some centres undefined)	0	0	0	0	0	0
CCc1nc2c(OCc3ccc(OC(F)F)cc3)cccn2c1N(C)C(=O)c1ccc(OC)cc1	?	0	0	0	13µM	18.4µM
CCOc1ccc(N(C(=O)CNC(=O)c2ccco2)C(C(=O)NC2CCCC2)c2cccnc2)cc1 (centres undefined)	0	0	0	0	0	0
Cc1nc(CC(=O)Nc2ccc(N(C)C)cc2)cs1	-	0	-	0	0	0
CCOC(=O)c1[nH]c(C)c(CCC(=O)Nc2ccccc2C(=O)OC)c1C	0	0	0	0	16µM	13µM
CC1(C)CC(=O)C2=C(C1)c1c(ccc3ccccc13)NC2c1ccc(Br)o1 (centres undefined)	?	0	0	20µM	20.6µM	?
CC(C)c1ccc(-c2nnn(CCC(=O)O)n2)cc1	0	0	0.56µM	0	0	0
C=CCN(C(=O)CCC(=O)O)C1CC(=O)N(c2ccc(OCCC)cc2)C1=O (centres undefined)	?	0	0	0	26µM	23µM
COCCN(CCOC)Cc1cc(=O)oc2cc3c(cc12)CCC3	0	0	0	0	0	0
CC1(C)C(=O)C=CC(=O)C(C)(C)C(=O)C=CC(=O)C(C)(C)C2=CC=C(O2)C(C)(C)C(=O)C=CC1=O	-	0	25µM	0	0.82µM	0.82µM
CCC(Oc1ccccc1)C(=O)NCCOC (centres undefined)	0	0	0	0	?	0
CCOc1ccc(C(=O)N(Cc2ccc(C(C)C)cc2)Cc2ccco2)cc1	-	?	-	0	21µM	?
NC1=NC[C@H](Cc2ccccc2)N1CCc1cccc(F)c1	0	0	0	0	12µM	13µM
CC(=O)Nc1ccc(NS(=O)(=O)c2c(C(=O)N3CCC(C)CC3)c(C)n(C)c2C)cc1	-	0	-	0	0	0
CC1(C)NC(=O)N(c2ccc([N+](=O)[O-])c(C(F)(F)F)c2)C1=O	0	0	?	0	4.61µM	18.8µM
Cc1cc(O)c2c(c1)CC1C3CCC4CC(=O)CCC4(C)C3CC(=O)C21C (centres undefined)	0	0	0	0	12µM	18µM
O=C(c1cc(Br)ccc1OC(F)F)N1CCN2CCCC2C1 (centres undefined)	0	0	0	0	0	0
Cc1cc(C(=O)OCC(=O)NCc2ccc(Cl)cc2Cl)c(C)o1	0	0	0	0	0	0
COc1ccc(Oc2ccccc2/C=C/C(=O)O)cc1	0	0	0	0	0	0
NS(=O)(=O)c1ccc(NC(=S)NC(=O)c2cccs2)cc1	0	0	-	0	0	0
SMILES	S2 tox	TGFb inhibitor	ATXN2 expr inh	HepG2 viability	TDP1 cell noCPT	TDP1 cell CPT
CC(C)(C)C(=O)Nc1ccc(F)cc1[N+](=O)[O-]	0	0	-	0	0	0
c1ccc2c(c1)oc1c(Nc3ccc(CN4CCOCC4)cc3)ncnc12	?	?	?	0	15µM	?
CSc1nc(SCCO)c2sc3nc(-c4ccco4)c4c(c3c2n1)CC(C)(C)OC4	0	0	0	0	?	?
COc1ccc(Br)c(Cn2c(C)c(C(=O)NCc3cccc([N+](=O)[O-])c3)sc2=O)c1	0	?	0	0	0	0
CC(C)CC1NC(=O)c2cc3ccccc3cc2-n2c1nc1ccc(F)cc1c2=O (centres undefined)	?	0	0	0	23.1µM	23.1µM
O=C(c1ccco1)N1CCC2(CC1)CN(c1ccc(-c3ccccc3)cc1)C2	-	-	-	-	9.2µM	7.31µM
COc1cccc(C(=O)Nc2sc3c(c2C(=O)O)CCCC3)c1	0	0	0	0	?	0
COc1ccccc1Cc1c(-c2ccc(C#N)cc2)nc2ccc(C)cn12	?	-	0	-	18.4µM	?
NC(=O)c1cc2c3ccccc3ccn2c1-c1ccccc1	?	?	-	0	0.21µM	0.18µM
O=C(Cc1ccccc1F)NCC1(N2CCOCC2)CCCCC1	0	0	0	0	0	0
Cc1ccc(OCCCC(=O)Nc2nc3ccccc3[nH]2)cc1	0	0	0	0	0	0
COCCNC(=O)c1cccc2c(-c3cnn(C)c3)coc12	0	0	0	0	0	0
CCCNC(=O)c1cnn(-c2ccc(C)c(C)c2)c1C1CCN(C(=O)OC(C)(C)C)CC1	-	0	-	0	23.1µM	?
COc1ccc(N2CC(NC(=O)c3ccco3)CC2=O)cc1 (centres undefined)	-	0	-	0	0	0
CCOC(=O)c1[nH]c(C)c(CCC(=O)Nc2ccc(N(CC)CC)cc2C)c1C	0	0	0	0	21µM	23µM
COC(=O)c1ccccc1NC(=O)c1ccc(COc2ccc(C)c(C)c2)o1	0	?	0	0	13µM	?
CC(C)(C)S(=O)(=O)N1C[C@H]2CC/C=C\C/C=C\2[C@@H]1CCO	0	0	0	0	13µM	21µM
CC1=NN(c2ccccc2)C(=O)C1C(=O)c1ccc(Cl)cc1 (centres undefined)	?	0	?	0	23µM	21µM
CCc1ccccc1NC(=O)CSc1nc2ncccc2o1	0	0	0	0	0	0
CS(=O)(=O)Nc1cccc(-c2ccc3ncnc(Nc4ccccc4)c3c2)c1	-	-	-	-	21µM	?
CCOc1cc(S(=O)(=O)N2CC=C(c3ccc(F)cc3)CC2)c(OCC)cc1-n1cnnn1	0	0	0	0	10µM	15µM
Cc1ccc(C)c(N2CCN(S(=O)(=O)c3ccc4[nH]c5c(c4c3)CCCCC5)CC2)c1	0	0	0	0	-	-
CN(Cc1ccccc1)C(=O)COc1cccnc1[N+](=O)[O-]	0	0	0	0	0	0

Screening data as filed in PubChem BioAssay.
